The subject of test [1] is Wnt5a (protein binding on small-molecule microarray). In words: small molecules binding Wnt5a protein – biophysical, small-molecule microarray, 635/667 nm fluorescence, primary screen (AID 1142).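 Also: fluorescence read at 667 nm with signal to noise per printed feature.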 As to conditions: 635 nm fluorescence, higher = more signal.
A short description of test [2]: ATP-based viability of Huh7 replicon cells – cell-based, CellTiter-Glo luminescence, basal, 48 h, cytotoxicity control for HCV replication inhibitor project, primary screen (AID 1143).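 Also: Huh7 hepatoma cells carrying a hepatitis C replication reporter with no stimulus; test concentration not given here.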 As to conditions: higher = more signal, called active from +8 up or from −8 down.
Test [3] in a line: Pseudomonas biofilm growth suppression – PAO1 strain, BacTiter-Glo luminescence, LB-PBS, primary screen (AID 1144). The conditions noted are these: P. aeruginosa PAO1 biofilm, 12 h, higher = more signal.
Test [4] can be described thus: basal CRE-LacZ reporter activity in PC12 – cell-based, unstimulated, primary screen (AID 1145). As to conditions: no forskolin, luminescence, 4.5 h, higher = more signal, called active from +8 up or from −8 down.
A short description of test [5]: forskolin-driven CRE-LacZ activity in PC12 – cell-based, CRE-LacZ reporter, forskolin-stimulated, primary screen (AID 1146).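 Also: PC12 cells with 6xCRE LacZ reporter stimulated by forskolin 10 µM; beta-galactosidase reporter signal reflecting CREB driven transcription.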 The conditions noted are these: luminescence, 4.5 h, higher = more signal, called active from +8 up or from −8 down.
The target in test [6] is Streptavidin (Streptomyces avidinii) (UniProt P22629). In words: compounds binding control protein streptavidin – biophysical, small-molecule microarray, 635/667 nm fluorescence, artefact control for SMM compound annotation, primary screen (AID 1147).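 Also: signal reflects streptavidin binding to arrayed compounds as a control protein.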 The conditions noted are these: higher = more signal.
Chain of Streptavidin (Streptomyces avidinii) (P22629 whole entry, looked up): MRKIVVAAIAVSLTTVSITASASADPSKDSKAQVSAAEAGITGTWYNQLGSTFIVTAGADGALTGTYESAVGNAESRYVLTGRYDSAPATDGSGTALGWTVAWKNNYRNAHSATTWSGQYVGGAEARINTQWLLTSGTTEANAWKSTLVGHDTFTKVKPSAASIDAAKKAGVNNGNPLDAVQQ
The nature of test [7]: probe aInhba binding on compound microarray – biochemical, small-molecule microarray, 635/667 nm fluorescence, primary screen (AID 1148).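 Also: score merges 667nm spot fluorescence with signal-to-noise for antibody binding to printed compounds.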 The conditions noted are these: higher = more signal.
Test [8] addresses Torsin-1A (Homo sapiens) (UniProt O14656). Description: TOR1A wild-type binding on microarray – cell lysate, small-molecule microarray, lysate, 635/667 nm, primary screen (AID 1149). The conditions noted are these: COS7 hTOR1A-WT lysate, 635 nm fluorescence, higher = more signal.
For test [9] the target is unchanged. In words: torsin A mutant lysate binding on microarrays – cell lysate, small-molecule microarray, COS7 lysate, 635/667 nm fluorescence, primary screen (AID 1150).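 Also: score pools 667 nm emission and signal to noise measuring lysate protein binding.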 The conditions noted are these: COS7 hTOR1A mutant lysate, 635 nm fluorescence, higher = more signal.
Test [10] deals with Sonic hedgehog protein (Shh). Description: Sonic hedgehog microarray binding compounds – biochemical, small-molecule microarray, 635/667 nm fluorescence, primary screen (AID 1151).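 Also: Shh protein binding to compounds spotted on small-molecule microarray slides; score combines spot fluorescence intensity with signal-to-noise across triplicate slides.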 As to conditions: 635 nm fluorescence, higher = more signal.
The nature of test [11]: optical density shifts of acrAB sulA E. coli – strain DRC41, OD650, 48 h, E. coli filamentation inducer project, primary screen (AID 1152).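 Also: E. coli MC1000 strain DRC41 lacking acrAB efflux pump and sulA.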 As to conditions: higher = more signal, called active from +8 up or from −8 down.
A short description of test [12]: probe aLefty1 binding on compound microarray – biochemical, small-molecule microarray, 635/667 nm fluorescence, primary screen (AID 1153).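 Also: score merges spot fluorescence with signal-to-noise ratio from the scanned slide images.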 As to conditions: higher = more signal.
Test [13] in a line: plasmodial surface anion channel blockers, osmotic lysis – cell-based, P. falciparum Indochina, OD700, 1 h, primary screen (AID 1154). The conditions noted are these: P. falciparum Indochina infected RBC osmotic lysis, higher = more signal, called active from +8 up or from −8 down.
The nature of test [14]: plasmodial surface anion channel blockers, osmotic lysis – cell-based, P. falciparum Indochina, OD700, 2 h, primary screen (AID 1155).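 Also: lysis reports solute entry through the parasite surface anion channel PSAC.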 As to conditions: P. falciparum Indochina infected erythrocytes, higher = more signal, called active from +8 up or from −8 down.
A short description of test [15]: changes in parasitized red cell lysis, either direction – P. falciparum Indochina, OD700, 3 h, PSAC antagonist project, primary screen (AID 1156). As to conditions: P. falciparum-infected erythrocytes, osmotic lysis, higher = more signal, called active from +8 up or from −8 down.
The nature of test [16]: plasmodial surface anion channel blockers, osmotic lysis – cell-based, P. falciparum Indochina, OD700, 18 h, primary screen (AID 1157). As to conditions: P. falciparum Indochina infected erythrocytes, osmotic lysis OD700, 18 h; higher = more signal, called active from +8 up or from −8 down.
Test [17] is described as follows: S6 kinase pathway phospho-S6 level changes – cell-based, A549, cytoblot, luminescence, serum-stimulated, primary screen (AID 1158).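 Also: serum-stimulated A549 lung adenocarcinoma cells; signal is phosphorylated S6 detected by cytoblot immunostaining with HRP secondary.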 As to conditions: 5 h, higher = more signal.
For test [18], the target named is NADPH oxidase 2 (Homo sapiens) (UniProt P04839). Description: compounds shifting NOX2 Amplex Red fluorescence – cell-based, HEK293-NOX2, PMA-stimulated, NOX inhibitor project, primary screen (AID 1159). Also: test concentration not given here. The conditions noted are these: 45 min, higher = more signal, called active from +8 up or from −8 down.
Chain of NADPH oxidase 2 (Homo sapiens) (P04839 whole entry, looked up): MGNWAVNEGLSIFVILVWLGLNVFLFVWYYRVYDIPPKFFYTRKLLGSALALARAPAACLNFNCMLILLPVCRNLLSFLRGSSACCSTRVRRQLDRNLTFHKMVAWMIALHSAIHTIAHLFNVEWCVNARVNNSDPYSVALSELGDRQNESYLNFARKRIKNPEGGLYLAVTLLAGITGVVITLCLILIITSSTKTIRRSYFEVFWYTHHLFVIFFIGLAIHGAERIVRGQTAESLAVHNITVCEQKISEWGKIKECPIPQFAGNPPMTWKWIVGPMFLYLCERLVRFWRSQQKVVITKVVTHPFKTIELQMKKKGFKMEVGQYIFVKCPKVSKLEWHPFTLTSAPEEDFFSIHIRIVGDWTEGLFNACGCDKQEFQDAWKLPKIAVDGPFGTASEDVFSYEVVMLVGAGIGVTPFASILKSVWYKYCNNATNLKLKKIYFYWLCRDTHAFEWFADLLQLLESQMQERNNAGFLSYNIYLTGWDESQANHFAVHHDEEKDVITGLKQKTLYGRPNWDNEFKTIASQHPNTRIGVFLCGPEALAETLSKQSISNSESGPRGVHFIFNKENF
Test [19] concerns the target NADPH oxidase 4 (Homo sapiens) (UniProt Q9NPH5). In words: compounds shifting NOX4 Amplex Red fluorescence – cell-based, HEK293-NOX4, tetracycline-induced, NOX inhibitor project, primary screen (AID 1160). The conditions noted are these: HEK293-NOX4, Amplex Red H2O2 fluorescence, 45 min; higher = more signal, called active from +8 up or from −8 down.
The target in test [20] is NADPH oxidase 5 (Homo sapiens) (UniProt Q96PH1). Description: compounds shifting NOX5 Amplex Red fluorescence – cell-based, HEK293-NOX5, NOX inhibitor project, primary screen (AID 1161). The conditions noted are these: HEK293-NOX5, ionomycin, 45 min, higher = more signal.
Chain of NADPH oxidase 5 (Homo sapiens) (Q96PH1 whole entry, looked up): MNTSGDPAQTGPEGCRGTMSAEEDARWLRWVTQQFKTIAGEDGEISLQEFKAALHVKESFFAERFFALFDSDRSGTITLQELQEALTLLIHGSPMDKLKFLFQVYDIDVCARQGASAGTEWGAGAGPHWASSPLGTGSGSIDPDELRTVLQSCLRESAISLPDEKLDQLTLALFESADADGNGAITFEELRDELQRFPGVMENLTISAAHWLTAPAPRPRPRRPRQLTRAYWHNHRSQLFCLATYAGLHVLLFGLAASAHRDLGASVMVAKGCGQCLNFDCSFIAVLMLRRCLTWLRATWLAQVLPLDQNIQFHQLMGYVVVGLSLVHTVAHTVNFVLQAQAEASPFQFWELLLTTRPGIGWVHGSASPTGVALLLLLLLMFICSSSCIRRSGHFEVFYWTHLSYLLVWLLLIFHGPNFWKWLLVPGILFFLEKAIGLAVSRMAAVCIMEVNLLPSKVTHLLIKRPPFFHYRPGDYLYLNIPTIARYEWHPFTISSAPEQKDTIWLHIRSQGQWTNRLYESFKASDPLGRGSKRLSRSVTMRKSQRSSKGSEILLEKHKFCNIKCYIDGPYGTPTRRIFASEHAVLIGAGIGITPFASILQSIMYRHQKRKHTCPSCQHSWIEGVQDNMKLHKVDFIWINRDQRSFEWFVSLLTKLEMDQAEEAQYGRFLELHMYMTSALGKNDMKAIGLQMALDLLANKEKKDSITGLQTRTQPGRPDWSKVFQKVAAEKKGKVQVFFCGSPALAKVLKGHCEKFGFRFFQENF

Activity calls are given as the source filed them. Unless noted, no rule for the calls is given here.

Chain of NADPH oxidase 4 (Homo sapiens) (Q9NPH5 whole entry, looked up): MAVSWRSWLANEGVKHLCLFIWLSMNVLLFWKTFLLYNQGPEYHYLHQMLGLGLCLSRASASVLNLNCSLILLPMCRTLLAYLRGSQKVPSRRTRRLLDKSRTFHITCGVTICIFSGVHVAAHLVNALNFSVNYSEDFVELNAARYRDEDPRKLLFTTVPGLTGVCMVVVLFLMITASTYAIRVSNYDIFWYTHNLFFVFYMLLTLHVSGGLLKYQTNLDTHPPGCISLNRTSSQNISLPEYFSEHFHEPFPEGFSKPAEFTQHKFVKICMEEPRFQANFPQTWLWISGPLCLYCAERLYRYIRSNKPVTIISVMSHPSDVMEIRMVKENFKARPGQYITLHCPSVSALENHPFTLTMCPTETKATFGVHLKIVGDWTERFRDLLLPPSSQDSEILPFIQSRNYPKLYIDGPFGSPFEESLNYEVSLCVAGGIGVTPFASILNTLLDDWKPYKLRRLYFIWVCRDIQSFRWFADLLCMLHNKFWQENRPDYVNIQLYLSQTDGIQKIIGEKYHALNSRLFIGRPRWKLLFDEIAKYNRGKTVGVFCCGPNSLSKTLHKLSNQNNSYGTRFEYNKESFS
Chain of Torsin-1A (Homo sapiens) (O14656 whole entry, looked up): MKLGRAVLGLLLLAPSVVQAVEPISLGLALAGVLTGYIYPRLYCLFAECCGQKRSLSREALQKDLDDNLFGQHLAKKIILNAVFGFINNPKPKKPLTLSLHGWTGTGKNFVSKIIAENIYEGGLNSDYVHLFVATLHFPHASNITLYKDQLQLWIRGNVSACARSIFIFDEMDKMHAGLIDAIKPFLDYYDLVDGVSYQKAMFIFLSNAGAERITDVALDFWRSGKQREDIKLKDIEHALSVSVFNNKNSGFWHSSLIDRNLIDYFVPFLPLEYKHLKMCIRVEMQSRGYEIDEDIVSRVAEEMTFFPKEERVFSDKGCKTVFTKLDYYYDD

Turning to `O=C1C[C@@](C(=O)NCCN2CCOCC2)(c2ccc([N+](=O)[O-])cc2)[C@@H](c2ccc(CO)cc2I)N1CC12CC3CC(CC(C3)C1)C2`, the composite z-score in test [1] is 0.92; in [6], 0.489; in test [7], 0.134; with Torsin-1A (Homo sapiens) [8], 0.97; with Torsin-1A (Homo sapiens) [9], 0.578; in [10], 2.14. This compound also returned a composite z-score in test [12] of 0.344. The z-score is -5.9 (inactive) in test [2]; 1.22 (inactive) in test [3]; -0.269 (inactive) in [4]; -0.435 (inactive) in test [5]; -0.942 (inactive) in test [11]; 18.9 (active) in test [13]. The z-score in test [14] is 10.2 (active); in [15], 0.797 (inactive); in [16] it was 1.28 (inactive); in [17] it was 0.238; in test [18], -8.18 (active); in [19], -1.75 (inactive). In addition, the z-score in [20] worked out at 1.58.
In the case of `CCOC(=O)C[C@H]1[C@H](OC(=O)c2ccc(C(=O)c3ccccc3)cc2)[C@@H](NC(=O)c2ccc3ccccc3c2)c2cc(OCCCO)ccc2N1C(=O)Cc1ccc(OC)cc1`, the composite z-score in [1] was -0.354; in [6] it was 0.271; in [7] it was -0.102; with Torsin-1A (Homo sapiens) [8], 1.08; with Torsin-1A (Homo sapiens) [9], 0.16; in test [10], -0.006. For the same compound, the composite z-score in test [12] was determined as 0.138. In addition, the z-score in test [2] was -0.132 (inactive); in test [3], -0.329 (inactive); in test [4] it was -0.635 (inactive); in test [5] it was -0.383 (inactive); in [11] it was 0.739 (inactive); in test [13], 6.12 (inactive). Moreover, the z-score in test [14] is 0.448 (inactive); in test [15], 0.337 (inactive); in test [16], 0.184 (inactive); in test [17], 0.742; in test [18] it was -0.992 (inactive); in test [19] it was 0.557 (inactive). The z-score in [20] is 0.161.
For `Cc1ccc(S[C@]2(C(=O)NCCCN(C)C)CC(=O)N(Cc3cc(C(F)(F)F)cc(C(F)(F)F)c3)[C@@H]2c2ccc(CO)cc2I)cc1`, the composite z-score was -0.116 in test [1]; -0.0724 in [6]; 0.172 in [7]; -0.314 in the test with Torsin-1A (Homo sapiens) [8]; -0.88 in the test with Torsin-1A (Homo sapiens) [9]; -0.503 in [10]. Further, the composite z-score in test [12] amounted to 1.37. The z-score is -1.21 (inactive) in [2]; 0.463 (inactive) in test [3]; -0.994 (inactive) in [4]; 1.23 (inactive) in [5]; 0.272 (inactive) in [11]; 3.48 (inactive) in [13]. The z-score was 1.12 (inactive) in test [14]; -1.36 (inactive) in test [15]; 0.303 (inactive) in test [16]; -0.232 in test [17]; 1.28 (inactive) in test [18]; -1.25 (inactive) in test [19]. Moreover, the z-score in test [20] was determined as 2.43.
For `COC(=O)C(CC#Cc1ccc2c(c1)[C@]1(C(=O)N2)[C@H](c2ccc(OCCO)cc2)N2[C@H](c3ccccc3)[C@H](c3ccccc3)OC(=O)[C@H]2[C@@H]1C(=O)Nc1nc2ccccc2s1)C(=O)OC`, the composite z-score is 0.35 in [1]; 1.53 in test [6]; -0.157 in test [7]; 1.36 in the test with Torsin-1A (Homo sapiens) [8]; 0.414 with Torsin-1A (Homo sapiens) [9]; 0.588 in [10]. In addition, in test [12], the composite z-score is -0.0611. The z-score in test [2] was -1.68 (inactive); in test [3], -1.39 (inactive); in test [4], -0.375 (inactive); in [5], 1.33 (inactive); in test [11], 1.99 (inactive); in [13], 4.42 (inactive). Moreover, the z-score in test [14] was 1.76 (inactive); in test [15] it was 0.66 (inactive); in [16], 1.82 (inactive); in test [17] it was -0.206; in [18] it was 1.18 (inactive); in [19] it was 0.786 (inactive). Moreover, in [20], the z-score was found to be 1.03.
On to `CC(C)C(CO)N1C(=O)[C@@H]2C3C(=O)OCCC/C=C\[C@H]3OC23C=CCN(CCN2CCOCC2)C(=O)[C@@H]13` (stereo not given in full), for which the composite z-score in test [1] is 0.0992; in test [6] it was -0.578; in test [7], -0.251; with Torsin-1A (Homo sapiens) [8], -0.111; in the test with Torsin-1A (Homo sapiens) [9] it was -0.184; in test [10], 0.856. The compound further came in with a composite z-score in [12] of -0.07. Besides, the z-score was 0.39 (inactive) in test [2]; 0.723 (inactive) in [3]; -0.212 (inactive) in [4]; -0.0271 (inactive) in test [5]; -0.385 (inactive) in [11]; 0.81 (inactive) in [13]. For the same compound, the z-score is 0.179 (inactive) in test [14]; 0.148 (inactive) in [15]; 0.16 (inactive) in [16]; -0.158 in test [17]; 1 (inactive) in [18]; 0.401 (inactive) in [19]. Besides, the z-score in [20] came to 1.4.
As for `COC(=O)[C@@]1(Cc2ccc(OC)cc2)[C@H]2c3cc(C(=O)N(C)C)n(Cc4ccccn4)c3C[C@H]2CN1C(=O)c1ccccc1`, the composite z-score in [1] is 0.164; in [6] it was 2.57; in test [7] it was 0.322; with Torsin-1A (Homo sapiens) [8], 0.192; with Torsin-1A (Homo sapiens) [9], 1.59; in test [10] it was -0.403. The same compound gave a composite z-score in [12] of 0.771. The z-score in test [2] was -1.17 (inactive); in test [3], 0.691 (inactive); in test [4], 1.16 (inactive); in [5], 0.97 (inactive); in [11], -1.76 (inactive); in test [13], 1.63 (inactive). Also, the z-score in test [14] was 0.463 (inactive); in test [15], 1.01 (inactive); in test [16], 0.863 (inactive); in test [17], 0.704; in test [18] it was 0.188 (inactive); in test [19] it was -1.32 (inactive). In addition, in [20], the z-score is -2.73.
In the case of `C=C(CCCC)/C(=C/C[C@@H](OC(C)=O)c1ccc(OCCO)cc1)c1cnc2ccccc2c1`, the composite z-score in test [1] was -0.0157; in [6] it was 0.514; in [7], -0.0405; in the test with Torsin-1A (Homo sapiens) [8] it was -0.197; with Torsin-1A (Homo sapiens) [9], 0.101; in [10], 1.77. For the same compound, the composite z-score in test [12] is 0.0038. For the same compound, the z-score is -0.842 (inactive) in test [2]; -1.02 (inactive) in test [3]; 1.21 (inactive) in test [4]; -0.438 (inactive) in test [5]; 1.04 (inactive) in test [11]; 24 (active) in test [13]. Further, the z-score in test [14] was 6.92 (inactive); in [15] it was 2.09 (inactive); in [16], 1.34 (inactive); in [17], 0.684; in test [18], -1.98 (inactive); in test [19] it was -0.0832 (inactive). In addition, in test [20], the z-score was -2.21.
Regarding `CN(C)CCCCCCNC(=O)[C@H]1C[C@H]2C(=O)N[C@@H](CCCCN)C(=O)N2[C@H]1c1cccc(OCCO)c1`, the composite z-score came out at 1.73 in test [1]; 2.14 in test [6]; 0.778 in test [7]; 3.76 with Torsin-1A (Homo sapiens) [8]; 3.35 with Torsin-1A (Homo sapiens) [9]; 1.43 in [10]. Also, the composite z-score in test [12] worked out at 2.71. The z-score is 0.0574 (inactive) in test [2]; 0.949 (inactive) in test [3]; 0.688 (inactive) in test [4]; 0.691 (inactive) in test [5]; -0.497 (inactive) in test [11]; 2.2 (inactive) in test [13]. The z-score in test [14] was 0.192 (inactive); in [15] it was 0.32 (inactive); in test [16], 0.229 (inactive); in [17], -0.268; in test [18], 1.65 (inactive); in test [19], 1.03 (inactive). In addition, the z-score in test [20] is 1.24.
